This is part of a sample that, as a whole, favours compounds with a hit. Of some 83,000 tested, about 20% had one in any assay.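 Each cell line was grown in a 96-well plate and treated with one concentration of compound for 48 hours. Values below 10 were considered active.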 Calls of active or inactive are those of the source.
Columns and labels:
Experiment in all cases: NCI-60 one-dose screen, 48 h (100 = growth as untreated, 0 = no growth, -100 = all killed)
Conditions in all cases: 10 µM unless noted
HCT-15 colon = tested on: HCT-15 colon
HT29 colon = tested on: HT29 colon
SNB-75 CNS = tested on: SNB-75 CNS
SNB-19 CNS = tested on: SNB-19 CNS
U251 CNS = tested on: U251 CNS
PC-3 prostate = tested on: PC-3 prostate
SK-MEL-5 melanoma = tested on: SK-MEL-5 melanoma
UACC-62 melanoma = tested on: UACC-62 melanoma
SK-MEL-28 melanoma = tested on: SK-MEL-28 melanoma
SK-MEL-2 melanoma = tested on: SK-MEL-2 melanoma
EKVX NSCLC = tested on: EKVX NSCLC
SN12C renal = tested on: SN12C renal
UO-31 renal = tested on: UO-31 renal
TK-10 renal = tested on: TK-10 renal
ACHN renal = tested on: ACHN renal
CAKI-1 renal = tested on: CAKI-1 renal
CCRF-CEM leukemia = tested on: CCRF-CEM leukemia
MOLT-4 leukemia = tested on: MOLT-4 leukemia
A498 renal = tested on: A498 renal

Measured: growth

COc1ccc(OC)c(-c2c(C#N)c(-c3ccco3)nc3c2c(-c2ccccc2)nn3-c2ccccc2)c1
inactive: HCT-15 colon 96.9% | HT29 colon 105% | SNB-75 CNS 84.5% | SNB-19 CNS 93.3% | U251 CNS 103% | PC-3 prostate 83.7% | SK-MEL-5 melanoma 97% | UACC-62 melanoma 76.6% | SK-MEL-28 melanoma 106% | SK-MEL-2 melanoma 99.4% | EKVX NSCLC 87.1% | SN12C renal 94.6% | UO-31 renal 84.1% | TK-10 renal 98% | ACHN renal 96.4% | CAKI-1 renal 82.3% | CCRF-CEM leukemia 94.1% | MOLT-4 leukemia 96.3%

S=c1[nH]nc2ccccn12
inactive: HCT-15 colon 101% | HT29 colon 87.5% | SNB-75 CNS 88.7% | SNB-19 CNS 110% | U251 CNS 114% | PC-3 prostate 108% | SK-MEL-5 melanoma 92.3% | UACC-62 melanoma 108% | SK-MEL-28 melanoma 109% | SK-MEL-2 melanoma 95.3% | EKVX NSCLC 102% | SN12C renal 106% | UO-31 renal 87.7% | TK-10 renal 85.7% | ACHN renal 102% | CAKI-1 renal 102% | A498 renal 100% | MOLT-4 leukemia 80.7%

Oc1cccc2oc(=S)[nH]c12
inactive: HCT-15 colon 102% | HT29 colon 113% | SNB-75 CNS 86.4% | SNB-19 CNS 106% | U251 CNS 109% | PC-3 prostate 111% | SK-MEL-5 melanoma 105% | UACC-62 melanoma 101% | SK-MEL-28 melanoma 104% | SK-MEL-2 melanoma 109% | EKVX NSCLC 111% | SN12C renal 98.6% | UO-31 renal 72.9% | TK-10 renal 106% | ACHN renal 99.7% | CAKI-1 renal 120% | A498 renal 94.8% | MOLT-4 leukemia 99.5%

C/C(Cc1ccc(Cl)cc1)=C(/c1ccc(Cl)cc1)c1ccc(OCCN2CCCC2)cc1
inactive: HCT-15 colon 28.3% | HT29 colon 22.1% | SNB-75 CNS 78.2% | SNB-19 CNS 89.8% | U251 CNS 58.3% | PC-3 prostate 65.4% | SK-MEL-5 melanoma 93.1% | UACC-62 melanoma 95.6% | SK-MEL-28 melanoma 98.2% | SK-MEL-2 melanoma 105% | EKVX NSCLC 91.2% | SN12C renal 81.6% | UO-31 renal 68.1% | TK-10 renal 96.1% | CAKI-1 renal 75.9% | A498 renal 103% | CCRF-CEM leukemia 66% | MOLT-4 leukemia 59.7%

CN1CCN(CCOc2ccc(-c3cnc4c(-c5ccccc5F)cnn4c3)cc2)CC1
inactive: SNB-75 CNS 120% | SNB-19 CNS 69.1% | PC-3 prostate 32.4% | SK-MEL-5 melanoma 35% | SK-MEL-28 melanoma 59.5% | SK-MEL-2 melanoma 91.9% | EKVX NSCLC 68.4% | SN12C renal 60.7% | UO-31 renal 39.1% | TK-10 renal 71% | ACHN renal 55.7% | CAKI-1 renal 45.8%
active: HCT-15 colon 3.14% | HT29 colon -38% | U251 CNS 2.35% | UACC-62 melanoma -10.7% | MOLT-4 leukemia -9.43%

CCOC(=O)c1ccc2c(c1)[n+](=O)c(C(=O)C1CCCS1)c(C(F)(F)F)n2[O-] (stereo unspecified)
active: HCT-15 colon -72% | HT29 colon -82.4% | SNB-75 CNS -100% | SNB-19 CNS -77.4% | U251 CNS -100% | PC-3 prostate -75.4% | SK-MEL-5 melanoma -96.9% | UACC-62 melanoma -80.4% | SK-MEL-28 melanoma -93.6% | SK-MEL-2 melanoma -87.3% | EKVX NSCLC -77% | SN12C renal -47.3% | UO-31 renal -92.4% | TK-10 renal -96.5% | ACHN renal -86.9% | CAKI-1 renal -85.4% | CCRF-CEM leukemia -44% | MOLT-4 leukemia -67.3%

Cc1cc(C)nc(NC(N)=NCCc2ccccc2)n1
inactive: HCT-15 colon 55% | HT29 colon 13.5% | SNB-75 CNS 23.7% | SNB-19 CNS 46.8% | U251 CNS 31.6% | PC-3 prostate 37.7% | SK-MEL-5 melanoma 22% | UACC-62 melanoma 38% | SK-MEL-28 melanoma 33.8% | SK-MEL-2 melanoma 38.4% | EKVX NSCLC 59.7% | SN12C renal 45.1% | UO-31 renal 69.2% | TK-10 renal 75.6% | ACHN renal 46.9% | CAKI-1 renal 93.6% | CCRF-CEM leukemia 45.3% | MOLT-4 leukemia 47.7%

CCC(=O)c1c(C)[nH]c(C)c1C
inactive: HCT-15 colon 10.6% | HT29 colon 36.9% | SNB-75 CNS 109% | SNB-19 CNS 94% | U251 CNS 82.5% | PC-3 prostate 79.9% | SK-MEL-5 melanoma 88.9% | UACC-62 melanoma 95.7% | SK-MEL-28 melanoma 134% | SK-MEL-2 melanoma 16.6% | EKVX NSCLC 103% | SN12C renal 95.5% | UO-31 renal 67.1% | TK-10 renal 99.4% | CAKI-1 renal 46.4% | A498 renal 103% | MOLT-4 leukemia 84%
active: ACHN renal -33.4%

CC1(C)C(=O)/C(=C\c2cccnc2)C[C@]2(C)[C@H]3CC[C@@H]4[C@@H](C(=O)/C=C/c5ccncc5)CC[C@@]4(C)[C@]3(C)CC[C@@H]12
inactive: SNB-75 CNS 62.6% | SNB-19 CNS 15.1% | PC-3 prostate 19.5% | SK-MEL-28 melanoma 26.7% | EKVX NSCLC 50.4% | TK-10 renal 65.6% | CAKI-1 renal 28.4% | A498 renal 47.3%
active: HCT-15 colon -36% | HT29 colon 9.87% | U251 CNS -7.74% | SK-MEL-5 melanoma -10.9% | UACC-62 melanoma -26.7% | SK-MEL-2 melanoma -3.01% | SN12C renal 8.09% | UO-31 renal -94.5% | MOLT-4 leukemia 8.03%

CC1(C)C=CC[C@]2(C)[C@H]3CC[C@@H]4[C@H]5[C@H](C(=O)/C=C/c6cccnc6)CC[C@]5(CO)CC[C@@]4(C)[C@]3(C)CC[C@@H]12
active: HCT-15 colon -61.7% | HT29 colon -28% | SNB-75 CNS -89.8% | SNB-19 CNS -90.4% | U251 CNS -90.8% | PC-3 prostate -41.1% | SK-MEL-5 melanoma -99.3% | UACC-62 melanoma -63.2% | SK-MEL-28 melanoma -92% | SK-MEL-2 melanoma -66.1% | EKVX NSCLC -36.7% | SN12C renal -40% | UO-31 renal -100% | TK-10 renal -90.7% | CAKI-1 renal -75.5% | A498 renal -78.8% | CCRF-CEM leukemia -2.65% | MOLT-4 leukemia -30.6%

Cc1ccc(NC2CC(=O)N(c3c(C)cc(C)cc3C)C2=O)c(C)c1 (stereo unspecified)
inactive: HCT-15 colon 105% | HT29 colon 106% | SNB-75 CNS 105% | SNB-19 CNS 92.6% | U251 CNS 95.8% | PC-3 prostate 95.3% | SK-MEL-5 melanoma 99.9% | UACC-62 melanoma 94.3% | SK-MEL-28 melanoma 109% | SK-MEL-2 melanoma 112% | EKVX NSCLC 95.3% | SN12C renal 97.2% | UO-31 renal 81.2% | TK-10 renal 106% | CAKI-1 renal 95.6% | A498 renal 105% | CCRF-CEM leukemia 88.6% | MOLT-4 leukemia 94.6%

COC(=O)C(Cc1ccccc1)n1cc(COc2nc(Cl)nc(Nc3ccc(Cl)cc3)n2)nn1 (stereo unspecified)
inactive: HCT-15 colon 91% | HT29 colon 95.5% | SNB-75 CNS 104% | SNB-19 CNS 98.2% | U251 CNS 94.1% | PC-3 prostate 101% | SK-MEL-5 melanoma 103% | UACC-62 melanoma 93.1% | SK-MEL-28 melanoma 107% | SK-MEL-2 melanoma 97.2% | EKVX NSCLC 95.4% | SN12C renal 96.5% | UO-31 renal 72.6% | TK-10 renal 104% | ACHN renal 102% | CAKI-1 renal 92.1% | MOLT-4 leukemia 91.3%

N#C/C(=C\c1ccc(-c2ccccc2)o1)c1nc(-c2ccco2)cs1
inactive: HCT-15 colon 47.6% | HT29 colon 99.8% | SNB-75 CNS 91.9% | SNB-19 CNS 94.1% | U251 CNS 98.3% | PC-3 prostate 77.8% | SK-MEL-5 melanoma 73.5% | UACC-62 melanoma 77.9% | SK-MEL-28 melanoma 105% | SK-MEL-2 melanoma 106% | EKVX NSCLC 37.3% | SN12C renal 92.3% | UO-31 renal 55.2% | TK-10 renal 55.8% | CAKI-1 renal 85.2% | A498 renal 125% | CCRF-CEM leukemia 95.9% | MOLT-4 leukemia 98.7%

N#CC1=C(N)Oc2c(c(N)nn2-c2ccccc2)C1c1ccc(Cl)cc1 (stereo unspecified)
inactive: HCT-15 colon 107% | HT29 colon 107% | SNB-75 CNS 77.3% | SNB-19 CNS 94.7% | U251 CNS 94.9% | PC-3 prostate 91.7% | SK-MEL-5 melanoma 101% | UACC-62 melanoma 86% | SK-MEL-28 melanoma 100% | SK-MEL-2 melanoma 103% | EKVX NSCLC 90.7% | SN12C renal 97.8% | UO-31 renal 61.2% | TK-10 renal 152% | ACHN renal 93.1% | CAKI-1 renal 86.8% | CCRF-CEM leukemia 101% | MOLT-4 leukemia 98.8%

COc1c(N)c2c(c([N+](=O)[O-])c1OC)C(=O)OC2
inactive: HCT-15 colon 105% | HT29 colon 102% | SNB-75 CNS 98.7% | SNB-19 CNS 102% | U251 CNS 110% | PC-3 prostate 96.7% | SK-MEL-5 melanoma 113% | UACC-62 melanoma 102% | SK-MEL-28 melanoma 108% | SK-MEL-2 melanoma 102% | EKVX NSCLC 111% | SN12C renal 93.5% | UO-31 renal 83.4% | TK-10 renal 103% | CAKI-1 renal 115% | CCRF-CEM leukemia 96.2% | MOLT-4 leukemia 81.2%

CC(=O)c1c(C)[nH]c(-c2nc3ccc(N4CCN(C)CC4)cc3[nH]2)c1-c1ccc(N(C)C)cc1
inactive: SNB-19 CNS 42.4% | U251 CNS 51% | PC-3 prostate 42% | UACC-62 melanoma 21.1% | SK-MEL-28 melanoma 45.8% | SK-MEL-2 melanoma 64.3% | EKVX NSCLC 34.5% | SN12C renal 48.2% | CAKI-1 renal 10.3% | CCRF-CEM leukemia 36.3% | MOLT-4 leukemia 45.5%
active: HCT-15 colon 4.03% | HT29 colon 9.08% | SNB-75 CNS -9.22% | SK-MEL-5 melanoma 2.25% | UO-31 renal 7.2% | TK-10 renal -6.31% | A498 renal 6.38%

OCC1OC(n2cnc3c(Cl)ncnc32)CC1O (stereo unspecified)
inactive: HCT-15 colon 95.6% | HT29 colon 107% | SNB-75 CNS 102% | SNB-19 CNS 96.1% | U251 CNS 99.2% | PC-3 prostate 88.9% | SK-MEL-5 melanoma 106% | UACC-62 melanoma 101% | SK-MEL-28 melanoma 110% | SK-MEL-2 melanoma 108% | EKVX NSCLC 113% | SN12C renal 96.5% | UO-31 renal 76.9% | TK-10 renal 106% | ACHN renal 95.6% | CAKI-1 renal 94.1% | MOLT-4 leukemia 91.9%
